Among the data in PubChem BioAssay (Tox21) are Potency values, retold here.

Where “and” joins values, the source holds several entries; their conditions need not be identical. Equal entries are not always repeated. Results filed as inconclusive are left out. Entries that show only a call come without a potency. Calls of active or inactive are those of the source. Calls follow the shape of the dose curve; as a rule, active = well fitted inhibition curve with a large enough effect in the signal ratio in the repeat runs (not every such curve was filed as active); inconclusive = weak or mixed curves, or effect the other way; inactive = no such curve, though single readings can be large or run the other way; the % refers to the signal ratio.
Potency is read from the fitted curve at half-maximal effect.

Sequence of Estrogen receptor beta (Homo sapiens) (Q92731 whole entry, looked up): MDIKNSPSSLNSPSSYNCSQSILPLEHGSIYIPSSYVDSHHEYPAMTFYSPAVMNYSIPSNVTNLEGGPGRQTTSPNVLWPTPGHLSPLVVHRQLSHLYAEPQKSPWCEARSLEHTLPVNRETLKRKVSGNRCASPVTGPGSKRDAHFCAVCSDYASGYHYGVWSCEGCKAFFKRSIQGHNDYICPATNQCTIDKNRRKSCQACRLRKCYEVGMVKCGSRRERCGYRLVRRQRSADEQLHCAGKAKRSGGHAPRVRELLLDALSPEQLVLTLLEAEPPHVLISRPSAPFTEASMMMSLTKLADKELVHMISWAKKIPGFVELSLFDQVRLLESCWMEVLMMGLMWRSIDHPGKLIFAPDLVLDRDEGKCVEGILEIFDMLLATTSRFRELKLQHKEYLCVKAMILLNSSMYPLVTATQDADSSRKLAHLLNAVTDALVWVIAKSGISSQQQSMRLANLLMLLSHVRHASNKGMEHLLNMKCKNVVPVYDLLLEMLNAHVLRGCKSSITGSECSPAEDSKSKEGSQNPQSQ

This test addresses Estrogen receptor beta (Homo sapiens) (UniProt Q92731). The experiment in a line: qHTS assay to identify small molecule antagonists of the estrogen receptor beta (ER-beta) signaling pathway (AID 1259378). The note with it: ER-beta-UAS-bla HEK293T, beta-lactamase FRET ratio, 16 h; series mostly up to 92.4 µM. The text has this: National Center for Advancing Translational Sciences [NCATS]
NIH Chemical Genomics Center [NCGC]
U.S. Environmental Protection Agency [EPA]
National Institutes of Environmental Health Sciences [NIEHS]
National Toxicology Program [NTP]
U.S. Food and Drug Administration [FDA]
Estrogen receptor (ER), a nuclear hormone receptor, plays an important role in development, metabolic homeostasis and reproduction. Two subtypes of ER, ER-alpha and ER-beta, have similar expression patterns with some uniqueness in both types. Endocrine disrupting chemicals (EDCs) and their interactions with steroid hormone receptors like ER causes disruption of normal endocrine function. To identify the compounds that inhibit ER signaling, an ER-beta-UAS-bla GripTite cell line (Life Technologies, Madison, WI, USA) containing a beta-lactamase reporter gene under the control of an UAS response element was used to screen Tox21 10K compound library.
Tox21 Assay Protocol Summary:
ER-beta-UAS-bla HEK293T cells were dispensed at 2,000 cells/4 uL of assay medium containing 2% charcoal stripped FBS per well into black wall/clear-bottom 1536-well plates using a Multidrop Combi (ThermoFisher Scientific, Waltham, MA) dispenser. After the assay plates were incubated at a 37C and 5% CO2 for 6 hr, 23 nL of compounds dissolved in DMSO, positive controls or DMSO only was transferred to the assay plate by a Pintool station (Kalypsys, San Diego, CA), followed by addition of 1 uL (1nM as final concentration) of 17-beta-estradiol (E2) in assay medium using a BioRAPTR FRD (Flying Reagent Dispenser, Aurora Discovery, San Diego, CA). The plates were incubated at 37C and 5% CO2 for 16 hr. Then 1 uL of LiveBLAzerTM B/G FRET substrate was added using a Flying Reagent Dispenser, the plates were incubated at room temperature for 2 hours, and fluorescence intensity was measured by an Envision plate reader (PerkinElmer, Shelton, CT).
Background: Quantitative high-throughput screening tests each substance at several concentrations.
As to `Cc1ccccc1[N+](=O)[O-]`, the Potency result is “inactive”. Take `O=[N+]([O-])c1c(Cl)c(Cl)c(Cl)c(Cl)c1Cl`: the Potency entry was “inactive”. As for `CN(C)c1ccc(C(=O)c2ccc(N(C)C)cc2)cc1`, the entry is “inactive”; as for `OCC(O)CO`, “inactive”; as for `NNC(N)=S`, 11.3 µM (active) and 30.6 µM (active).

Turning to `ClC1C(Cl)C(Cl)C(Cl)C(Cl)C1Cl` (stereo not given), the Potency entry was “inactive”. As for `O=C1C=CC(=O)C=C1`, the entry is “inactive”. As for `c1ccc(P(c2ccccc2)c2ccccc2)cc1`, the entry is “inactive”. As to `COC(=O)c1sccc1S(=O)(=O)NC(=O)Nc1nc(C)nc(OC)n1`, the Potency result was “inactive”. As for `O=c1oc2ccccc2c(O)c1C(CC(O)c1ccc(-c2ccc(Br)cc2)cc1)c1ccccc1` (stereo not given), the figure is 23 µM (active); as for `O=S(=O)(Oc1ccc(Cl)cc1)c1ccc(Cl)cc1`, “inactive”. As for `O=[N+]([O-])c1ccc(O)c([N+](=O)[O-])c1`, the entry is “inactive”; as for `CCc1cccc(CC)c1N(COC)C(=O)CCl`, 30.6 µM (active). As for `Nc1ccc(-c2ccc(N)c(N)c2)cc1N`, the figure is 48.4 µM (active). `CCOP(=S)(OCC)O/N=C(\C#N)c1ccccc1`: the Potency entry was “inactive”. As for `CC1(C)C(C=C(Cl)Cl)C1C(=O)OC(C#N)c1cccc(Oc2ccccc2)c1` (stereo not given), the entry is “inactive”.

Regarding `CCC(C)c1cc([N+](=O)[O-])cc([N+](=O)[O-])c1O` (stereo not given), the Potency entry is “inactive”. As for `CCCCCCCCCCCOC(=O)c1ccccc1C(=O)OCCCCCCCCCCC`, the entry is “inactive”. Turning to `CN(C)C(=O)Nc1ccc(Cl)cc1`, the Potency result is “inactive”. As for `CCOCN(C(=O)CCl)c1c(C)cccc1CC`, the figure is 21.7 µM (active); as for `Nc1ccc(Cl)c(Cl)c1`, “inactive”; as for `CCCCOCCOP(=O)(OCCOCCCC)OCCOCCCC`, “inactive”. Take `Nc1cccnc1`: the Potency entry was “inactive”. As for `c1ccc(NNc2ccccc2)cc1`, the entry is “inactive”; as for `CCC(C)c1ccc(O)cc1` (stereo not given), “inactive”. As for `CC(C)C(=O)OCC(C)(C)C(OC(=O)C(C)C)C(C)C` (stereo not given), the entry is “inactive”; as for `Nc1c(Cl)cc([N+](=O)[O-])cc1Cl`, “inactive”. As for `C=C(C)C(=O)OCC1CO1` (stereo not given), the entry is “inactive”; as for `CCOc1cc(Oc2ccc(C(F)(F)F)cc2Cl)ccc1[N+](=O)[O-]`, “inactive”. With `CCCCN(CC)c1c([N+](=O)[O-])cc(C(F)(F)F)cc1[N+](=O)[O-]`, the Potency result was “inactive”. As for `Cc1cccc(N)c1N`, the entry is “inactive”. As for `CC(C)NC(C)C`, the entry is “inactive”. As for `Cc1c(COC(=O)[C@@H]2[C@H](/C=C(\Cl)C(F)(F)F)C2(C)C)cccc1-c1ccccc1`, the entry is “inactive”; as for `O=[N+]([O-])c1cccc2ccccc12`, “inactive”. Regarding `N[C@@H](Cc1ccc(N(CCCl)CCCl)cc1)C(=O)O`, the Potency result was “inactive”.

For `CNC(=O)N(C)c1nnc(C(C)(C)C)s1`, the Potency result was “inactive”.

On to `CCCCCCCCOC(=O)c1ccccc1C(=O)OCCCCCCCC`, for which the Potency entry is “inactive”.

In the case of `CC(O)CCO` (stereo not given), the Potency entry was “inactive”. As for `CC(C)N(C(=O)SCC(Cl)=C(Cl)Cl)C(C)C`, the entry is “inactive”; as for `C#CCOS(=O)OC1CCCCC1Oc1ccc(C(C)(C)C)cc1` (stereo not given), 5.45 µM (active) and 4.86 µM (active).
